Pf apPOL inh = Pf-apPOL DNA polymerase inhibition. Recombinant Pf-apPOL, molecular beacon fluorescence, 1.5 h. inhibition, % at 10 µM. 210,000 tested, 0.25% active. AID 1794808
mHTT CaM bind = mHTT-calmodulin interaction abrogation. AlphaScreen His-mHTT/GST-CaM binding, luminescence. inhibition, % at 15 µM. 190,000 tested, 3.6% active;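 further: 0% = both proteins with DMSO and 100% = one protein alone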
* hit, by the source's call; / = no result shown; + = active, no number. The list is not random: actives were taken first. Their share in the collection is about 3.6%. No stated cut-off is given here; in the data, active means inhibition above about 50%; inactive means the rest.

SMILES	Pf apPOL inh	mHTT CaM bind
COc1ccc([N+](=O)[O-])cc1C1Nc2ccccc2-c2nnc(SC)nc2O1 (stereo not drawn)	-6.6	-8.0
Cc1cccc(NC(=O)C(=O)c2c(O)[nH]c3ccccc23)c1	-3.6	4.0
COCCc1noc(COC2CCCN(C(=O)c3ccco3)C2)n1 (stereo not drawn)	3.9	-3.1
Cc1ccc(-n2c(SCc3ccccc3)nc3[nH]ncc3c2=O)cc1	-17.0	20.0
Cc1cccc(CC(=O)N2CCC(c3nc4ccncc4n3C)C2)c1 (stereo not drawn)	-3.0	-0.2
Cc1ccc(N=C2C(=O)N(CN3CCOCC3)c3ccccc32)cc1	-5.1	6.0
COc1cc(NC(=O)c2nc(-c3cccc(F)c3)n3c2CCCCC3)cc(OC)c1OC	5.8	64.5*
CC(=O)SCC(C)C(=O)O (stereo not drawn)	2.6	/
CCC[C@H]1[C@@H](OC(=O)NCc2cccc(C(F)(F)F)c2)CC[C@@]23CCCN2C(=O)CCC[C@@H]13	-2.3	2.3
COCCn1cc2c3c(cccc31)CN(C(=O)Nc1cccc(C#N)c1)CC2	-0.3	-4.7
O=C(CC1Sc2ccccc2NC1=O)Nc1ccc(C(F)(F)F)cc1 (stereo not drawn)	-7.4	7.0
NC(=O)c1ccc(Nc2nnc(-c3ccc(O)cc3)c3ccccc23)cc1	-34.4	21.0
CCN(CC)c1ccc(CN2CCN(C)CC2)cc1	0.4	67.9*
COc1cccc(CNS(=O)(=O)c2cc(Br)cc3c2N(C(C)=O)CC3)c1	-8.0	-8.0
CC(=O)N1CCc2[nH]c3ccc(C(=O)N4CCN(Cc5ccccc5)CC4)cc3c2C1	-0.4	38.4
COc1ccc(-c2cc(=O)c3cc(NC(=O)C(C)(C)C)ccc3o2)cc1	-6.6	-6.0
O=C(c1ccc(F)cc1)N1CCCC2(CC(c3cccc(Cl)c3)=CO2)C1 (stereo not drawn)	-7.0	-5.1
O=C(CC1CCCCN1S(=O)(=O)c1ccc(Cl)cc1)NCc1ccco1 (stereo not drawn)	-0.2	1.2
Cc1ccc(NCCNC(=O)c2ccc(Br)o2)nn1	-5.2	-17.1
CC(=O)N1CCC(c2cnn(-c3cccc(C)c3)c2)CC1	1.2	100.3*
CCN(CC)c1ccc(/C=C2/C(=O)N(c3ccc(C)cc3)N=C2C)cc1	-0.6	29.0
Clc1cc2c(cc1/C=N/Nc1nc3ccccc3[nH]1)OCO2	/	+
Cc1ccc(Cl)cc1N1CCN(CCNC(=O)c2csc3c2CCCC3)CC1	0.4	30.0
COCCN=C1Nc2ccccc2NC12CCCN(C(=O)Cc1ccccc1F)C2 (stereo not drawn)	2.0	99.9*
O=C(O)c1ccc2c(c1)C1C=CCC1C(c1ccccc1[N+](=O)[O-])N2 (stereo not drawn)	-18.8	53.2*
SMILES	Pf apPOL inh	mHTT CaM bind
Cc1ccc(NC(=O)CSc2nnc3c(n2)[nH]c2ccccc23)cc1Cl	3.4	53.0*
COCCCN1C(=O)C(=O)C(=C(O)c2ccc(S(=O)(=O)N(C)C)cc2)C1c1ccc(F)cc1 (stereo not drawn)	0.6	-5.1
O=[N+]([O-])c1ccc(S(=O)(=O)CC(Cl)CS(=O)(=O)Cc2ccccc2)cc1 (stereo not drawn)	5.3	100.0*
NC(=S)N/N=C/c1cc(Cl)cc(Cl)c1O	/	+
COc1ccc(CC(=O)N2CCN(c3cccc(Cl)c3)CC2)cc1OC	2.1	55.4*
CCC(C(=O)Nc1ncc(S(=O)(=O)c2ccc([N+](=O)[O-])cc2)s1)c1ccccc1 (stereo not drawn)	-1.6	61.0*
COc1cc(/C=C2\C(=O)NN(c3ccc(F)c(Cl)c3)C2=O)ccc1O	1.0	33.0
O=C(c1c[nH]c2ccccc12)N1CCC2(CC1)NC(=O)N(Cc1cccc(Cl)c1)C2=O	-0.7	100.1*
O=C(COc1ccc([N+](=O)[O-])cc1)Nc1cccc(NC(=O)c2cccs2)c1	-3.4	10.4
COc1cc(-c2c(C#N)c(N)n3c(nc4ccccc43)c2C#N)ccc1OCC#N	-0.3	69.0*
O=C(c1ccc(N2CCCCS2(=O)=O)cc1)N1CCN(C(=O)c2ccco2)CC1	0.0	-8.4
O=C(CSc1nc2ccccc2s1)N1CCN(c2nc3ccccc3s2)CC1	-6.0	-1.1
O=C(Nc1cccc2cccnc12)c1ccccc1O	1.0	-34.0
CN(CCC#N)C(=O)c1cnn2c1NC(c1ccco1)CC2C(F)(F)F (stereo not drawn)	-3.5	-2.0
CC1(C)CC(=O)C2=C(C1)NC1=C(C(=O)c3ccccc31)C2c1ccc(Br)cc1 (stereo not drawn)	-10.6	60.0*
CC12CC(NC(=O)N1Cc1ccccc1)c1cc(Br)ccc1O2 (stereo not drawn)	3.0	10.0
CCCN1C(=O)Cc2cc(C(=O)N3CCN(c4ccccc4C)CC3)ccc21	-1.9	54.9*
O=C(c1cc(F)c(F)cc1Cl)N1CCN(c2ccc([N+](=O)[O-])c(N3CCCCC3)c2)CC1	-1.8	5.3
COc1ccc(OC)c(CNC(=O)CN2N=C(c3ccc(Cl)cc3)CCC2=O)c1	-11.4	34.0

Screening results from PubChem BioAssay.
